The values that follow come from PubChem BioAssay (Tox21).

Unmarked numbers belong to inactive results. Inconclusive results are not listed. Active and inactive are the calls of the source. Unless noted, calls come from the whole dose curve; as a rule, active = well fitted curve in the direction sought with a large enough effect in the repeat runs; inconclusive = weak or mixed curves; inactive = no such curve, though single readings can be large; an effect the other way counts as inactive or inconclusive.

Test [1] is described as follows: qHTS assay to identify small molecule agonists of the estrogen receptor alpha (ER-alpha) signaling pathway in the presence of an antagonist - cell viability counter screen (AID 1259386).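 Note: cells exposed to compounds for 22 h at 37 °C before the viability read; nearly all actives have a fitted effect of over 30% in size.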 Note: potency is the fitted concentration of half-maximal effect. The procedure, abridged:
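ICI-182,780 at 10.0nM final accompanies the compound titration (15 concentrations, 22hr, 37C) on VM7Luc4E2 cells. The CellTiter-Fluor fluorescence readout runs in the same wells as the luciferase assay.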
For orientation: In qHTS, concentration-response curves come from the screen itself.

Test [2] addresses Progesterone receptor (Homo sapiens) (UniProt P06401). Kind of test: qHTS assay to identify small molecule agonists of the progesterone receptor (PR) signaling pathway (AID 1346784; calls by dose curve; note: nearly all actives have a fitted effect of over 30% in size). The procedure, abridged:
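Agonist qHTS: compounds pinned onto 3,000 PR-UAS-bla HEK 293T cells per well in charcoal-stripped serum medium, 16hr at 37C, then beta-lactamase activity measured by LiveBLAzer FRET fluorescence after 2 hours at room temperature.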

Test [3] has the same target. Kind of test: qHTS assay to identify small molecule antagonists of the progesterone receptor (PR) signaling pathway (AID 1346795; active = well fitted inhibition curve with a large enough effect in the signal ratio in the repeat runs, not every such curve was filed as active; the % refers to the signal ratio; note: potency is the fitted concentration of half-maximal effect). The procedure, abridged:
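Antagonist mode with agonist R5020 at 1 nM final and 16 hr incubation at 37C. Reporter was beta-lactamase driven by UAS in HEK293T (PR-UAS-bla), 2% charcoal-stripped serum; signal from LiveBLAzer FRET substrate, 2 hr at room temperature.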

Test [4] in a line: qHTS assay to identify small molecule antagonists of the progesterone receptor (PR) signaling pathway - cell viability counter screen (AID 1346798). Note: series mostly up to about 92 µM; nearly all actives have a fitted effect of over 50% in size. The gist of the method: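 Cytotoxicity read as CellTiter-Glo luminescence (30 min, room temperature) in the same wells as the beta-lactamase readout. HEK293T PR-UAS-bla cells in charcoal-stripped 2% FBS received compound and R5020, then 16 h at 37C, 5% CO2.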

The nature of test [5]: qHTS assay to identify small molecule agonists of the progesterone receptor (PR) signaling pathway - cell viability counter screen (AID 1346799; calls by dose curve; note: nearly all actives have a fitted effect of over 45% in size). The procedure, abridged:
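Cytotoxicity measured by CellTiter-Glo luminescence (30 min, RT) in the same wells as the PR beta-lactamase agonist read. Those HEK293T cells had 16 h compound treatment at 37 C in 2% charcoal-stripped FBS medium.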

Test [6] in a line: qHTS assay to identify small molecule antagonists of the TGF-beta/Smad signaling pathway - cell viability counter screen (AID 1346824). Note: nearly all actives have a fitted effect of over 50% in size. The gist of the method: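 SBE-bla HEK 293T cells were plated overnight at 37 C, then given compounds in DMSO plus TGF-beta1 (added as 0.25 ng/mL solution) for 5 hr. After the bla read, CellTiter-Glo was added to the same wells and luminescence read after 30 min at room temperature.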

The nature of test [7]: qHTS assay to identify small molecule agonists of the TGF-beta/Smad signaling pathway - cell viability counter screen (AID 1346829). Note: top concentration of the series differs between compounds; nearly all actives have a fitted effect of over 45% in size. The gist of the method: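 Here the cytotoxicity of library compounds is measured in SBE-bla HEK 293T cells treated for 5 hr, using CellTiter-Glo added to wells already read for the beta-lactamase reporter.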
The nature of test [8]: qHTS assay to identify small molecule agonists of the TGF-beta/Smad signaling pathway (AID 1346859; active = well fitted activation curve with a large enough effect in the signal ratio in the repeat runs, not every such curve was filed as active; the % refers to the signal ratio; note: series mostly up to about 77 µM). The procedure, abridged: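 Fluorescence (ex 405 nm; em 460 and 530 nm) was read 2 h after LiveBLAzer FRET substrate at RT. The preceding compound treatment of overnight-plated SBE-bla HEK293T cells lasted 5 h at 37 C.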
The target of test [9] is Thyrotropin-releasing hormone receptor (Homo sapiens) (UniProt P34981). Put plainly: qHTS assay to identify small molecule antagonists of the thyrotropin-releasing hormone receptor (TRHR) signaling pathway (AID 1346877; active = well fitted inhibition curve with a large enough effect in the repeat runs, not every such curve was filed as active; note: series mostly up to about 51 µM). The gist of the method: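 Screening used HEK293 cells engineered with TRHR, with a brief 5 min room-temperature compound exposure preceding addition of TRH to 1 nM. The read-out was kinetic calcium-dye fluorescence, concentration-response from 15 doses in triplicate.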

For test [10] the target is unchanged. Kind of test: qHTS assay to identify small molecule agonists of the thyrotropin-releasing hormone receptor (TRHR) signaling pathway (AID 1346891; calls by dose curve; note: series mostly up to about 58 µM). The gist of the method:
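Agonist-mode intracellular calcium readout: kinetic fluorescence over 3 min at 1 s intervals after compound addition to TRHR-HEK293 cells (18 h seeded, 2 h dye-loaded at 37 C). Fifteen concentrations, triplicates.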

Test [11] can be described thus: Caspase-3/7 induction in HepG2 cells by small molecules, qHTS assay (AID 1346978). Note: nearly all actives have a fitted effect of over 15% in size. The procedure, abridged:
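Wild-type HepG2 cells (2,000/well) were settled 5 h at 37 C, 5% CO2, then exposed to compounds in DMSO for 17 h. Caspase-3/7 activity was read by luminescence 30 min after adding Caspase-Glo 3/7 reagent at room temperature.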

A short description of test [12]: Caspase-3/7 induction in CHO-K1 cells by small molecules, qHTS cell viability counter screen (AID 1346979). Note: nearly all actives have a fitted effect of over 35% in size. Note: potency is the fitted concentration of half-maximal effect. The procedure, abridged: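 Cytotoxicity counter screen: CellTiter-Fluor added to compound-treated wild-type CHO-K1 cells at 16 h (37C, 5% CO2), fluorescence measured 1 h later; same wells as caspase-3/7 measurement.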
The nature of test [13]: Caspase-3/7 induction in HepG2 cells by small molecules, qHTS cell viability counter screen (AID 1346981). Note: nearly all actives have a fitted effect of over 30% in size. Note: potency is the fitted concentration of half-maximal effect. The procedure, abridged:
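Multiplexed with the caspase-3/7 assay: HepG2 cells, 16 hr compound treatment, CellTiter-Fluor viability detection by fluorescence.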

Test [14] addresses Nuclear receptor subfamily 1 group I member 2 (Homo sapiens) (UniProt O75469). Put plainly: Human pregnane X receptor (PXR) small molecule agonists, qHTS assay (AID 1346982). Note: nearly all actives have a fitted effect of over 35% in size. Note: potency is the fitted concentration of half-maximal effect. The gist of the method:
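We seeded PXR-Luc HepG2 cells in assay medium containing 5% charcoal-stripped FBS, added compounds 5 hr later, incubated 24 hr, and read luminescence with ONE-Glo reagent.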

Test [15] addresses Nuclear receptor subfamily 1 group I member 2 (Rattus norvegicus) (UniProt Q9R1A7). Kind of test: Rat pregnane X receptor (rPXR) activation by small molecules, qHTS assay (AID 1346983). Note: nearly all actives have a fitted effect of over 20% in size. Particulars: rPXR luciferase reporter cells, One-Glo luminescence, 24 h; max activation: stronger effect = higher value. The procedure, abridged: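 Cell-based rPXR luciferase reporter assay, 2,000 cells per well, rested 5hr at 37 C before compound addition in DMSO, then 24 hr at 37 C. One-Glo reagent was added and luminescence read after 30 min at room temperature.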

Test [16] addresses Nuclear receptor subfamily 1 group I member 2 (Homo sapiens) (UniProt O75469). Put plainly: CYP3A4 induction through human pregnane X receptor (PXR) by small molecules, qHTS assay (AID 1346984). Note: nearly all actives have a fitted effect of over 40% in size. The gist of the method: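 qHTS, concentration-response format: HepG2 DPX-2 line, PXR/CYP3A4-luc. Exposure 24 h, 37C. Substrate Luciferin-IPA 3uM final, 3 h. Detection One-Glo, 30 min RT.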

Test [17] shares this target. Kind of test: Human pregnane X receptor (PXR) activation by small molecules, qHTS assay (AID 1346985). Note: nearly all actives have a fitted effect of over 40% in size. Note: potency is the fitted concentration of half-maximal effect. The procedure, abridged:
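DPX-2 cells (HepG2 co-transfected with a PXR response element and a CYP3A4-promoter luciferase construct) were seeded at 2,000 per well, rested 5 hr at 37C, then exposed to DMSO-dissolved compounds for 24 hr. Activation was read as luciferase luminescence.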

Test [18] in a line: Caspase-3/7 induction in CHO-K1 cells by small molecules, qHTS assay (AID 1346980). Note: nearly all actives have a fitted effect of over 15% in size. The gist of the method: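 Wild-type cells were seeded at 1,500 per well and settled 5 hr at 37 C, 5% CO2, then exposed to DMSO-dissolved compounds for 17 hr. Caspase-Glo 3/7 reagent was added, and luminescence was read after 30min at room temperature.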
The target in test [19] is Thyrotropin receptor (Homo sapiens) (UniProt P16473). Kind of test: qHTS assay to identify small molecule antagonists of the thyroid stimulating hormone receptor (TSHR) signaling pathway (AID 1259385; calls by dose curve; note: nearly all actives have a fitted effect of over 20% in size). The procedure, abridged:
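TSHR-HEK293 cells were plated and held 18 h at 37C/5% CO2, then given compound plus Ro20-1724 and stimulated with TSH at 1.5 ng/mL final. After 30 min at room temperature, cAMP was detected with cAMP-d2/anti-cAMP-cryptate (1 h) by fluorescence.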

A short description of test [20]: Human pregnane X receptor (PXR) small molecule agonists, qHTS cell viability counter screen (AID 1346977). Note: nearly all actives have a fitted effect of over 50% in size. The procedure, abridged:
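Same-well viability read: CellTiter-Fluor added after 23 hr compound exposure, fluorescence measured 1 hr later. Cells were PXR-Luc HepG2 seeded at 2,000/well in 5% charcoal-stripped FBS medium, rested 5 hr before dosing at 37 C.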
% is set by controls: 0 for no effect and ±100 for the full control effect.

Sequence of Nuclear receptor subfamily 1 group I member 2 (Rattus norvegicus) (Q9R1A7 whole entry, looked up): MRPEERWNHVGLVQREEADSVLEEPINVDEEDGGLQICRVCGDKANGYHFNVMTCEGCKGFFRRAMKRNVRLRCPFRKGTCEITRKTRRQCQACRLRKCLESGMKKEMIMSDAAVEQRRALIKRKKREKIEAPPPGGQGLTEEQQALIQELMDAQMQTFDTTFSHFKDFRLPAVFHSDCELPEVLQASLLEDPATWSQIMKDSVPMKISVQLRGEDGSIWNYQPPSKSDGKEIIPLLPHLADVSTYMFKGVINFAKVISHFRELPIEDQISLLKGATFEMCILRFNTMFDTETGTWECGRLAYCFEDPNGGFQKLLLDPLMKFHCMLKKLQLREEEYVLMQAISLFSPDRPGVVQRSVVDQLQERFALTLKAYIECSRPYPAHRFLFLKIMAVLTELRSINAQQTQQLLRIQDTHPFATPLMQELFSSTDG
Sequence of Nuclear receptor subfamily 1 group I member 2 (Homo sapiens) (O75469 whole entry, looked up): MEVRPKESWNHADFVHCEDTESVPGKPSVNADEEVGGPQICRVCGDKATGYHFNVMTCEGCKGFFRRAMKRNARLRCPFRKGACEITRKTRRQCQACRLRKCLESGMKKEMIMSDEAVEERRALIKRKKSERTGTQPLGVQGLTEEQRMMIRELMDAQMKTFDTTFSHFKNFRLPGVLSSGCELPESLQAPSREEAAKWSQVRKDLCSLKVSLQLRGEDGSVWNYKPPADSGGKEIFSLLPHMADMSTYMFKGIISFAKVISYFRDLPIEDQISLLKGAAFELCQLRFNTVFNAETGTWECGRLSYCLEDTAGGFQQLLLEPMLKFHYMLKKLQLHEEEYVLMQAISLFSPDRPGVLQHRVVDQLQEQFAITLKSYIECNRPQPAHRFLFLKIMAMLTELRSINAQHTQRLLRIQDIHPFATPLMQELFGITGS
Sequence of Progesterone receptor (Homo sapiens) (P06401 whole entry, looked up): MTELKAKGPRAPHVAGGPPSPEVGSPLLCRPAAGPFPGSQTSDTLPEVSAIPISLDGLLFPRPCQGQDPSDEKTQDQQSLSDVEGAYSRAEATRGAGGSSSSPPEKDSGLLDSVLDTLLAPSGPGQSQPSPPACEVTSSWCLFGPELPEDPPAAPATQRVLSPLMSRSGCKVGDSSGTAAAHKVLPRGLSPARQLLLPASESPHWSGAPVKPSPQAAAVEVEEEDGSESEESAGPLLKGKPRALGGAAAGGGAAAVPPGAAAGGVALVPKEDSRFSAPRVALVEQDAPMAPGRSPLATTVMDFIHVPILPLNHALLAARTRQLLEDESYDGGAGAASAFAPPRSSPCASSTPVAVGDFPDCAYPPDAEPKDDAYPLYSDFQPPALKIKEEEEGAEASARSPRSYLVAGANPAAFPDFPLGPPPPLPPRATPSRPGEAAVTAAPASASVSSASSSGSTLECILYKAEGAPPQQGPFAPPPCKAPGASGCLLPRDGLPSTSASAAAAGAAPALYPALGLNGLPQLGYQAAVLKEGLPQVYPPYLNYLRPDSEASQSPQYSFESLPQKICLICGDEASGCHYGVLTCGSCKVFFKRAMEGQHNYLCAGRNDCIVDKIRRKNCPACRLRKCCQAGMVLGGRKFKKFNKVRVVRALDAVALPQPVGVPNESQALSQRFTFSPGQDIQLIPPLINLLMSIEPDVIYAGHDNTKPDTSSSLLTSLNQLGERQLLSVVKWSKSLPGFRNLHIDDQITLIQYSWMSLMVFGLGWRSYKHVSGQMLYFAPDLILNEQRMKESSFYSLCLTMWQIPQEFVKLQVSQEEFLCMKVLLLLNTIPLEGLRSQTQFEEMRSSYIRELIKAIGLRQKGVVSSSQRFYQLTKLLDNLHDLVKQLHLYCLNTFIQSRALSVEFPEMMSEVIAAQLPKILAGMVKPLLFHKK
Sequence of Thyrotropin-releasing hormone receptor (Homo sapiens) (P34981 whole entry, looked up): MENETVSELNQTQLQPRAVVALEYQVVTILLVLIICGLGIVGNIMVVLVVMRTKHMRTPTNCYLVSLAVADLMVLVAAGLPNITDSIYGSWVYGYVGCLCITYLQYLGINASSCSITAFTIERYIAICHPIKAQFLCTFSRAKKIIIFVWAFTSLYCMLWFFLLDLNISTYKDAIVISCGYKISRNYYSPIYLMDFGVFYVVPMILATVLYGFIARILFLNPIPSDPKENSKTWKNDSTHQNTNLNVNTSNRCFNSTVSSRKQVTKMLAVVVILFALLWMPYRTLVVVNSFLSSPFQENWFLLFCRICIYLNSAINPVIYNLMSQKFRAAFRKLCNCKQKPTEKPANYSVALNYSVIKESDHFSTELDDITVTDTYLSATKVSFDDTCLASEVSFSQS
Sequence of Thyrotropin receptor (Homo sapiens) (P16473 whole entry, looked up): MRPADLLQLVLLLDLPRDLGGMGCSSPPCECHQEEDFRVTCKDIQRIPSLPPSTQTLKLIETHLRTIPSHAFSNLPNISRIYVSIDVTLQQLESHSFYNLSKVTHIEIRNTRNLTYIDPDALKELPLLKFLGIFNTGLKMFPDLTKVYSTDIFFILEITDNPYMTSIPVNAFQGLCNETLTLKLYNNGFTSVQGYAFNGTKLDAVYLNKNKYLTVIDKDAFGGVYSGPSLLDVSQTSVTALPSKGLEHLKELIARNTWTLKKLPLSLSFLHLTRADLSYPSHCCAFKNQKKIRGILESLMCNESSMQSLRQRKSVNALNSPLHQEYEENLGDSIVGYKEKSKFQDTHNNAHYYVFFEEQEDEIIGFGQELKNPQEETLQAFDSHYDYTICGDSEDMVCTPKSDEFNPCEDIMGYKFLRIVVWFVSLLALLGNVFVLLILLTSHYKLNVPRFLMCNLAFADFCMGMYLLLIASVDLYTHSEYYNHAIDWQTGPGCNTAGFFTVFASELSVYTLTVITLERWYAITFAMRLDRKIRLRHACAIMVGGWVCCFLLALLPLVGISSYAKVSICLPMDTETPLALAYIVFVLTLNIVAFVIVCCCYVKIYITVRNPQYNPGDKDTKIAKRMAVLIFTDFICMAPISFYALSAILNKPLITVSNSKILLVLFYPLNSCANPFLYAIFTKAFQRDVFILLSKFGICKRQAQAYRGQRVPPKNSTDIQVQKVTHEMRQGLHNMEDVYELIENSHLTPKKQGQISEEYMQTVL

In the case of `CN1C(=O)OC(C)(C)C1=O`, the Potency entry in test [1], in test [2], in test [3], in [4], in [5] and in [6] was “inactive” throughout. Also, the Potency entry in test [7], in [8], in test [10], in test [11], in [12] and in test [13] was “inactive” each time. Moreover, the Potency result in test [16] and in test [17] was “inactive” in each case. For the same compound, the compound was called inactive in [9]. In addition, in test [14], the Potency is 37.9 µM (active). The max activation in test [15] is -2.55%.

Regarding `CC[N+](CC)(CCNC(=O)C(=O)NCC[N+](CC)(CC)Cc1ccccc1Cl)Cc1ccccc1Cl`, the Potency entry in [1], in test [2], in [3], in [4], in test [5] and in [6] was “inactive” in each case. The Potency entry in test [7], in [8], in test [10], in test [11], in test [12] and in test [18] was “inactive” in each case. Besides, the Potency result in [13], in test [14], in [16] and in test [17] was “inactive” in each case. In addition, the compound was called inactive in test [9]. Further, the max activation in test [15] was -3.21%.

As for `O=c1c(O)c(-c2ccc(O)cc2)oc2cc(O)cc(O)c12`, the Potency entry in test [19], in test [2], in [6], in test [7], in test [11] and in test [18] was “inactive” each time. In addition, the figures for the Potency in test [3], in test [12] and in test [13] were 5.19 µM (active), 60.9 µM (active) and 60.9 µM (active), respectively.

In the case of `CC/C=C1/OC(=O)c2ccccc21`, the Potency entry in test [1], in test [2], in test [3], in test [4], in [6] and in test [8] was “inactive” throughout. In addition, the Potency result in test [10], in test [20], in [11], in test [12], in [18] and in test [13] was “inactive” in each case. The Potency result in [14] is “inactive”. For the same compound, the compound was classed as inactive in test [9].

For the compound `CC1=C(Br)C(=O)C(Br)=C/C1=C(/c1ccccc1S(=O)(=O)O)c1cc(Br)c(O)c(Br)c1C`, the Potency in [1] is 18.6 µM (active); in test [12], 18.6 µM (active); in test [13] it was 37 µM (active). The Potency entry in [2], in test [3], in [4], in test [6], in test [7] and in test [8] was “inactive” each time. Also, the Potency entry in test [10], in [11], in test [18] and in [14] was “inactive” throughout. Further, in test [9], the compound was called inactive.

Take `CN(C(=O)CN(CCO)CC(=O)N(C)C(C)(C)Cc1ccccc1)C(C)(C)Cc1ccccc1`: the Potency entry in test [1], in test [2], in test [3], in test [4], in [5] and in [6] was “inactive” each time. The Potency result in test [7], in test [8], in test [10], in test [20], in [11] and in test [18] was “inactive” throughout. For the same compound, the Potency entry in test [13] is “inactive”. In test [9], the compound was classed as inactive. Also, the Potency in test [14] was 2.37 µM (active); in test [17], 8.91 µM (active).

For `CN1CCCN=C1COC(=O)C(O)(c1ccccc1)C1CCCCC1` (stereo unspecified), the Potency entry in [1], in test [2], in test [3], in test [4], in [5] and in test [6] was “inactive” throughout. The Potency result in test [7], in test [8], in [10], in test [20], in [11] and in test [12] was “inactive” in each case. The Potency entry in test [18], in [13], in test [14] and in test [17] was “inactive” throughout. In [9], the result was inactive. The max activation in test [15] was -0.811%.
